Laboratory results published in PubChem BioAssay AID1645838 (ICCB-Longwood Screening Facility, Harvard Medical School, 2021).
Screen size: about 2,000 compounds; about 100 (5%) were called active. No stated cut-off is given here; in the data, active means z-score above about 2; inactive means the rest. For the sample, actives were picked, then their nearest neighbours and some compounds at random.

Test: supercomplex reporter luminescence per Hoechst cell count – Hoechst nuclei count (AID 1645838);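 further: control cybrid cells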;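 on z-score: higher means more mitochondrial supercomplex formation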
Conditions: Cells, luminescence/Hoechst cell count ratio; for z-score: stronger effect = higher value; for cell count: measured here: cell number, Hoechst nuclei count; for outcome: library stock 10 mM
[1] = library stock concentration (final well concentration not given) 80 uM
[2] = library stock concentration (final well concentration not given) 400 uM
[3] = library stock concentration (final well concentration not given) 2 mM
[4] = library stock concentration (final well concentration not given) 10 mM
[5] = library stock concentration (final well concentration not given) 46 uM
[6] = library stock concentration (final well concentration not given) 278 uM
[7] = library stock concentration (final well concentration not given) 1.67 mM

Question: For COC(=O)CCCCCC[C@@H]1[C@@H](CCC(O)C#Cc2ccccc2F)[C@H](O)C[C@@H]1O (some centres not stated), which z-score is on record?
Answer: -0.523 (inactive)

Question: And the cell count?
Answer: 5390

Question: Which z-score does the source give for CCCCC[C@H](O)/C=C/[C@@H]1[C@H]2C[C@H](CCCCC(=O)O)O[C@H]2C[C@H]1O here?
Answer: 0.18 (inactive)

Question: What about the cell count of the same compound?
Answer: 5310

Question: Which z-score [1] does the source give for COc1cc(N2CCC(C(N)=O)CC2)ccc1Nc1nc(N)c(Cl)c(Nc2ccccc2S(=O)(=O)C(C)C)n1 here?
Answer: -0.397 (inactive)

Question: What about the z-score [2] of the same compound?
Answer: -0.357 (inactive)

Question: And the z-score [3]?
Answer: -0.497 (inactive)

Question: And the z-score [4]?
Answer: -0.438 (inactive)

Question: What about the cell count [1] of the same compound?
Answer: 5060

Question: And the cell count [2]?
Answer: 4660

Question: What about the cell count [3] of the same compound?
Answer: 4640

Question: What about the cell count [4] of the same compound?
Answer: 4760

Question: With C#Cc1cccc(Nc2ncnc3cc4c(cc23)OCCOCCOCCO4)c1 as the compound, how does the z-score [1] read?
Answer: -0.401 (inactive)

Question: And the z-score [2]?
Answer: -0.555 (inactive)

Question: What about the z-score [3] of the same compound?
Answer: -0.372 (inactive)

Question: And the z-score [4]?
Answer: -0.218 (inactive)

Question: What about the cell count [1] of the same compound?
Answer: 5760

Question: What about the cell count [2] of the same compound?
Answer: 5920

Question: And the cell count [3]?
Answer: 5800

Question: What about the cell count [4] of the same compound?
Answer: 5980

Question: Which results are given for COc1cc2ncnc(Nc3cc(Br)c(O)c(Br)c3)c2cc1OC?
Answer: z-score [1]: -0.757 (inactive); z-score [2]: -0.502 (inactive); z-score [3]: -0.971 (inactive); z-score [4]: -0.687 (inactive); cell count [1]: 4740; cell count [2]: 4630; cell count [3]: 5420; cell count [4]: 5090

Question: For C#Cc1cccc(Nc2ncnc3cc(OCCOC)c(OCCOC)cc23)c1, which z-score [1] is on record?
Answer: 0.334 (inactive)

Question: And the z-score [2]?
Answer: 0.287 (inactive)

Question: What about the z-score [3] of the same compound?
Answer: -0.186 (inactive)

Question: And the z-score [4]?
Answer: 2.02 (active)

Question: What about the cell count [1] of the same compound?
Answer: 5220

Question: What about the cell count [2] of the same compound?
Answer: 5400

Question: What about the cell count [3] of the same compound?
Answer: 5470

Question: And the cell count [4]?
Answer: 3820

Question: Which z-score does the source give for C[C@H](N)C(=O)CCCCCC(=O)O here?
Answer: -0.273 (inactive)

Question: What about the cell count of the same compound?
Answer: 5410

Question: What does the source list for NCCCNCCCCN(CCCN)[N+]([O-])=NO?
Answer: z-score: 1.09 (inactive); cell count: 5110

Question: With COc1ccc2cc(CC(=O)O)ccc2c1 as the compound, how does the z-score read?
Answer: -0.782 (inactive)

Question: What about the cell count of the same compound?
Answer: 5780

Question: For CCCCC[C@H](O)/C=C/[C@H]1CC[C@H](O)[C@@H]1CCCCCCC(=O)O, which z-score is on record?
Answer: -0.59 (inactive)

Question: What about the cell count of the same compound?
Answer: 5510

Question: With CN(C)C1CCN(C(=O)c2ccc(NC(=O)Nc3ccc(-c4nc(N5CCOCC5)nc(N5CCOCC5)n4)cc3)cc2)CC1 as the compound, how does the outcome read?
Answer: inactive; censored for cell count

Question: And the z-score [1]?
Answer: -0.0957 (inactive)

Question: What about the z-score [2] of the same compound?
Answer: 0.581 (inactive)

Question: What about the z-score [3] of the same compound?
Answer: 2.23 (active)

Question: And the cell count [1]?
Answer: 5680

Question: What about the cell count [2] of the same compound?
Answer: 4160

Question: What about the cell count [3] of the same compound?
Answer: 1900

Question: With CNC(=O)Nc1ccc(-c2nc(N3CC4CCC(C3)O4)c3cnn(C4CCC5(CC4)OCCO5)c3n2)cc1 as the compound, how does the outcome read?
Answer: inactive; censored for cell count

Question: And the z-score [1]?
Answer: 1.01 (inactive)

Question: And the z-score [2]?
Answer: 1.56 (inactive)

Question: What about the z-score [3] of the same compound?
Answer: 1.64 (inactive)

Question: What about the cell count [1] of the same compound?
Answer: 2180

Question: What about the cell count [2] of the same compound?
Answer: 1780

Question: What about the cell count [3] of the same compound?
Answer: 1600

Question: Which results are given for O=C(Nc1ccccc1)Nc1ccc(-c2ccc(C(=O)C3CCCC3C(=O)O)cc2)cc1 (configuration not stated)?
Answer: z-score [1]: -0.37 (inactive); z-score [2]: -0.219 (inactive); z-score [3]: -0.285 (inactive); z-score [4]: -0.46 (inactive); cell count [1]: 5980; cell count [2]: 5880; cell count [3]: 6590; cell count [4]: 5760

Question: What does the source list for CC(C)CCC[C@@H](C)[C@H]1CC[C@H]2[C@@H]3CC(=O)[C@@]4(O)C[C@@H](O)CC[C@]4(C)[C@H]3CC[C@]12C?
Answer: z-score: 0.076 (inactive); cell count: 4620

Question: Which results are given for CN(CC=CC#CC(C)(C)C)Cc1cccc2ccccc12?
Answer: z-score [5]: -0.128 (inactive); z-score [6]: -0.114 (inactive); z-score [7]: -0.2 (inactive); z-score [4]: -0.286 (inactive); cell count [5]: 4930; cell count [6]: 4830; cell count [7]: 5350; cell count [4]: 5180

Question: What does the source list for CCCCCCCCC#CCCCCCCCC(=O)c1nc2ncccc2o1?
Answer: z-score: -0.992 (inactive); cell count: 5900

Question: What does the source list for CCOC(=O)C(N)Cc1ccc(-c2cc(OC(c3ccc(Cl)cc3-n3ccc(C)n3)C(F)(F)F)nc(N)n2)cc1 (configuration not stated)?
Answer: z-score [5]: -0.503 (inactive); z-score [6]: -0.649 (inactive); z-score [7]: -0.638 (inactive); z-score [4]: 1.7 (inactive); cell count [5]: 6360; cell count [6]: 6270; cell count [7]: 6660; cell count [4]: 2760

Question: Which z-score does the source give for CCCCCCCCCCCCCCCCOC[C@H](COP(=O)([O-])OCC[N+](C)(C)C)OC(=O)NC here?
Answer: -1.68 (inactive)

Question: What about the cell count of the same compound?
Answer: 5690

Question: For O=C(c1cc(Cc2n[nH]c(=O)c3ccccc23)ccc1F)N1CCN(C(=O)C2CC2)CC1, which z-score [1] is on record?
Answer: -0.363 (inactive)

Question: And the z-score [2]?
Answer: -0.127 (inactive)

Question: And the z-score [3]?
Answer: 0.0622 (inactive)

Question: And the z-score [4]?
Answer: 2.51 (active)

Question: And the cell count [1]?
Answer: 6190

Question: What about the cell count [2] of the same compound?
Answer: 5590

Question: What about the cell count [3] of the same compound?
Answer: 5940

Question: And the cell count [4]?
Answer: 3720

Question: What does the source list for Nc1ccccc1NC(=O)c1ccc(CNC(=O)OCc2cccnc2)cc1?
Answer: z-score: 5.22 (active); z-score [5]: -0.106 (inactive); z-score [6]: -0.0587 (inactive); z-score [7]: 4.46 (active); z-score [4]: 13.5 (active); cell count: 4300; cell count [5]: 4680; cell count [6]: 4820; cell count [7]: 3240; cell count [4]: 1730

Question: Which results are given for CC(C)(C)c1ccc(S(=O)(=O)NCc2ccc(C(=O)Nc3cccnc3)cc2)cc1?
Answer: z-score [1]: -0.216 (inactive); z-score [2]: 0.0762 (inactive); z-score [3]: 0.362 (inactive); z-score [4]: 0.0219 (inactive); cell count [1]: 6170; cell count [2]: 5130; cell count [3]: 2500; cell count [4]: 1690

Question: Which z-score [1] does the source give for O=C(NCc1cccnc1)c1ccc(CNS(=O)(=O)c2ccc(F)cc2)cc1 here?
Answer: -0.0415 (inactive)

Question: And the z-score [2]?
Answer: -0.565 (inactive)

Question: What about the z-score [3] of the same compound?
Answer: -0.611 (inactive)

Question: And the z-score [4]?
Answer: -0.531 (inactive)

Question: What about the cell count [1] of the same compound?
Answer: 5120

Question: What about the cell count [2] of the same compound?
Answer: 5290

Question: What about the cell count [3] of the same compound?
Answer: 5220

Question: What about the cell count [4] of the same compound?
Answer: 4960
